# Mtb FBA inh: inhibitors of M. tuberculosis fructose-bisphosphate aldolase; P9WQA3; hit rate 2.3% among 360,000; inhibition, % at 1 µM; purified M. tuberculosis FBA, fluorescence read-out; in the data active = inhibition above about 27%;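 also: 0% = vehicle and 100% = reference inhibitor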
# Mtb bLac sens: beta-lactam sensitization of Mtb H37Rv | M. tuberculosis H37Rv growth with meropenem, percent inhibition | inhibition, % at 25 µM | hit rate 0.27% among 330,000 | AID 434955; call rule not given here;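 also: growth measured after seven days incubation then overnight dye step; 0% = bacteria only wells and 100% = bacteria with antibiotic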
# GDH-TPI counter: inhibits GDH-TPI coupling enzymes, artifact for Mtb FBA screen; AID 588335; hit rate 1.2% among 360,000; inhibition, % at 4.8 µM; GDH-TPI coupled enzyme counterscreen, NADH absorbance; in the data active = inhibition above about 30%;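 also: 0% = DMSO wells and 100% = wells lacking the enzyme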
# UGM FP inh: blocks M. tuberculosis UGM enzyme | inhibition, % at 10 µM | hit rate 0.06% among 320,000 | P9WIQ1 | purified UGM, fluorescence polarization probe displacement; in the data active = inhibition above about 10%, passing the limit was not always enough; inconclusive = no clear call, values can overlap the other calls
# Target sequence (P9WIQ1 whole entry, looked up): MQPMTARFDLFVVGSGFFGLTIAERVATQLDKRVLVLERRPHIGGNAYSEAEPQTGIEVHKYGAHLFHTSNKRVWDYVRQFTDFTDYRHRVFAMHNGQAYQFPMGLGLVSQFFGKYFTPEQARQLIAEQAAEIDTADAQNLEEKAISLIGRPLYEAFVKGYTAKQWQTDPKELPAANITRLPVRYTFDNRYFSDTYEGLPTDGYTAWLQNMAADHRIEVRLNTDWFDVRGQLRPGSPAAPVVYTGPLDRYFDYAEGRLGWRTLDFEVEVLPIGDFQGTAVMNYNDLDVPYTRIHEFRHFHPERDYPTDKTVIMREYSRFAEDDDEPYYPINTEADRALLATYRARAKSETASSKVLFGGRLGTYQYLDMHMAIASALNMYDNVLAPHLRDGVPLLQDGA
# RecA intein inh: inhibitors of M. tuberculosis RecA intein splicing; P9WHJ3; cell-free RecA intein splicing, fluorescence; inhibition, % (test concentration not listed); hit rate 0.75% among 290,000; AID 2221; in the data active = inhibition above about 30%; inconclusive = no clear call, values can overlap the other calls;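 also: 0% = vehicle wells and 100% = reference inhibitor control wells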
# Rv3671c inh: inhibitors of M. tuberculosis serine protease Rv3671c; inhibition, % at 5.96 µM; hit rate 0.048% among 320,000; in the data active = inhibition above about 38%;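 also: extracellular domain of Rv3671c used as enzyme; 0% = enzyme with DMSO and 100% = no enzyme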
# The depositor's hits bear a star; ? = inconclusive; . = not tested or not shown; + = active, no number. This is a sample that favours compounds with a hit; in the whole collection about 4% have one here.
SMILES,Mtb FBA inh,Mtb bLac sens,GDH-TPI counter,UGM FP inh,RecA intein inh,Rv3671c inh
O=C(CC(CC(=O)c1ccc(Br)cc1)c1cccnc1)c1ccc(Br)cc1,2.0,-2.2,10.3,2.1,1.8,-6.7
COC(=O)Cn1cc(/C=N/NC(=O)c2ccc(C#N)cc2F)c2ccccc21,-1.0,-4.5,38.4*,-2.8,-0.1,-0.2
Cc1cnnn1-c1ccc(C(=O)CCl)cc1,0.7,-4.8,0.9,-1.8,52.5*,-7.9
Cn1c(=O)c2cc(NC(=O)CC(C)(C)C)ccc2n1-c1ccccc1F,173.7*,.,5.6,.,.,.
COc1ccc(C(c2nnnn2CS(=O)(=O)c2ccc(C)cc2)N2CCN(Cc3ccccc3)CC2)cc1 (centres undefined),-2.2,-1.7,0.6,1.1,4.2,-5.7
CCN1C(=O)NC(=O)/C(=C\c2cn(CC(=O)N3CCCC3)c3ccccc23)C1=O,-9.9,11.9,-3.4,52.2*,3.7,-13.2
O=[N+]([O-])c1ccc(C=NNc2ccc(S(=O)(=O)O)cc2)cc1,-19.3,.,30.7*,.,.,.
CN(C)c1ccc(NC(=O)Nc2ccc3c(c2)c(=O)n(C)n3-c2ccccc2)cc1,0.9,.,-0.9,.,.,.
O=S(=O)(Nc1cccc(-c2cn3cccnc3n2)c1)c1ccc(-c2ccccc2)cc1,11.2,-4.3,16.5,-3.1,17.3,-130.3
COc1ccc(OC)c(-n2c(C)cc(/C=C3\C(=N)N4N=C(CC(=O)N5CCOCC5)SC4=NC3=O)c2C)c1,1.4,-1.0,31.0*,1.4,2.1,-3.0
Cc1ccc(S(=O)(=O)CCC(=O)OCC(=O)Nc2cc(F)ccc2C)cc1,2.5,-5.5,6.5,5.7,-3.7,-0.9
CC(C)CCn1c(NCCc2ccccc2)nc2c1c(=O)n(C)c(=O)n2C,-0.8,-6.8,6.6,2.9,4.2,0.1
CCOC(=O)c1nc2nc(-c3cccs3)cc(C(F)(F)F)n2n1,113.6*,-0.5,18.0,4.6,-3.5,4.0
CN(C(=O)Nc1ccccc1)n1cnc2ccccc2c1=O,2.8,-0.9,3.8,-1.2,1.2,2.6
Cc1cccc(NC(=O)c2cnc3sccn3c2=O)n1,8.7,0.0,32.7*,3.3,-1.8,-1.7
O=C(O)c1cnn2c(C(F)(F)F)cc(-c3ccco3)nc12,-2.2,8.0,38.7*,-0.5,-11.4,2.6
O=C1c2ccccc2C(=O)c2cc(S(=O)(=O)Nc3ccccc3)ccc21,-2.4,13.8,8.7,-1.0,32.4*,12.6
COc1cc(/C=C/c2nc3ccccc3c(=O)[nH]2)ccc1O,-2.6,.,40.7*,.,.,.
CC1=C(C(=O)N2CCCCCC2)CC(CC(=O)NCCc2ccccn2)C(=O)N1Cc1ccccc1 (centres undefined),-0.7,.,.,.,.,.
CC(=O)Nc1cccc(NC(=O)CSc2nnnn2Cc2ccccc2)c1,-3.9,-9.6,-0.9,3.2,.,-11.2
COc1ccc(Nc2oc(-c3ccccc3)nc2C#N)cc1,3.0,-3.8,6.7,2.2,-2.0,6.3
CCCCn1nc(C(=O)N(CCOC)c2c(N)n(CCCC)c(=O)[nH]c2=O)c2ccccc2c1=O,-1.1,-6.5,4.8,-2.0,.,-0.1
O=C(O)CC/C(=N\Nc1ccc(S(=O)(=O)N2CCOCC2)cc1[N+](=O)[O-])c1cccs1,-15.9,2.1,67.1*,1.0,3.4,4.1
CCc1cc2c(=O)c(-c3nc4ccccc4n3C)coc2c(CN2CCCC(C)C2)c1O (centres undefined),11.4,?,34.0*,-1.3,-4.2,-11.1
CN(C)C(=O)c1ccc2c(c1[N+](=O)[O-])C(=O)c1ccccc1C2=O,1.1,28.8,6.4,2.5,54.7*,-9.9
SMILES,Mtb FBA inh,Mtb bLac sens,GDH-TPI counter,UGM FP inh,RecA intein inh,Rv3671c inh
COc1ccc(N2C(=O)c3ccccc3NC2c2ccc(OC)c(Cn3nnc4ccccc43)c2)cc1 (centres undefined),13.3,?,1.9,-6.9,-2.9,-0.3
CC1(C)C(c2ccco2)=[N+]([O-])C2(CCCCC2=O)N1O (centres undefined),0.0,-9.5,3.1,-0.4,4.8,0.7
N#C/C(=C(/O)COc1ccccc1)c1nc2ccccc2s1,-0.2,12.7,28.7,-1.2,1.7,-8.5
O=C(CC1S/C(=N/N=C/c2cccs2)NC1=O)Nc1ccc(Cl)c(Cl)c1 (centres undefined),-0.7,58.7,15.8,.,-2.2,1.8
CCCn1c2c(c(O)c(C(=O)Nc3ncccc3O)c1=O)CCCC2,-0.2,22.0,34.2*,-2.6,-2.2,-1.5
CSCC[C@H](NC(=O)c1ccc2ccccc2c1)C(=O)N1CCC2(CC1)NCCc1[nH]cnc12,0.3,0.9,-3.7,-0.1,-1.3,6.3
Cc1ccc2nc(C)c(C(=O)N/N=C/c3ccccc3[N+](=O)[O-])cc2c1,-4.9,-2.2,3.0,-1.4,-2.6,0.9
O=C(Nc1ccc2oc(-c3cccnc3)nc2c1)c1ccc(Br)o1,14.5,-15.8,17.2,-3.4,-5.1,-5.8
COc1ccc2nc3ccccc3[n+]([O-])c2c1,4.2,.,14.9,.,.,.
CCCc1cc(=O)oc2c(C)c(OCC(=O)NCCCn3ccnc3)ccc12,10.9,7.5,6.6,-1.8,-3.0,5.5
CCN(CC)C(=O)c1ccc2c(c1)nnn2C,1.9,0.9,-4.0,-0.5,-0.2,-6.8
c1ccc(CSCc2cn3ccccc3n2)cc1,15.2,-3.3,-0.6,-2.6,.,14.9
CCc1ccc2oc(C(=O)N3CCN(C)CC3)cc(=O)c2c1,-1.2,2.6,-0.4,-5.8,0.3,6.6
CC(C)NC(=S)N/N=C/c1cccs1,-5.5,96.3,38.4*,-0.5,1.1,5.4
Cc1cc2cc3c(=O)[nH]c(=O)nc-3n(CC(O)C(O)C(O)CO)c2cc1C (centres undefined),149.1*,.,26.1,.,.,.
Cc1cc(=O)oc2c(CN3CCCCC3)c(O)c(Cl)cc12,+,-0.2,1.9,2.8,-116.5,0.4
CCOC(=O)/C(C#N)=C/N=c1ccc(C)cn1C,1.9,-1.7,39.3*,2.7,-3.6,0.8
COC(=O)C1=C(C)N(c2cccc3ccccc23)C(=O)C1,2.3,0.8,7.3,-0.3,6.1,-12.0
COc1ccccc1-n1c(O)c(C=Nc2c(C)n(C)n(-c3ccccc3)c2=O)c(=O)[nH]c1=O,-6.0,1.3,36.6*,-1.7,-3.3,-10.5
CC12CCC(CC1=O)C2(C)C (centres undefined),3.5,0.0,-2.0,-0.8,.,4.5
COC(=O)c1sccc1NC(=O)/C=C/C(=O)O,2.2,5.0,7.0,1.0,-0.1,-6.3
Cc1ccc(S(=O)(=O)CCC(=O)Oc2ccc3c(C)cc(=O)oc3c2)cc1,+,-6.3,8.4,-0.4,-5.4,2.7
CNc1cc([N+](=O)[O-])ccc1OCc1ccccc1,-0.6,-6.8,17.2,2.3,8.0,-4.7
CC(=O)c1cccc(N2C(=O)CC(N3CCN(S(=O)(=O)c4ccccc4F)CC3)C2=O)c1 (centres undefined),-1.0,1.5,-2.6,-3.3,.,4.4
CCN1CCN(Cc2c(O)c(Cl)cc3c(C)cc(=O)oc23)CC1,+,-4.3,7.8,7.4,-94.2,-2.9
